Screens (PubChem)
USP28 block: blocks human USP28 ubiquitin-rhodamine cleavage; Q96RU2; purified USP28, Ub-rhodamine cleavage fluorescence, 30 min; inhibition, % at 25 µM; hit rate 3% among 47,000
Target sequence (Q96RU2 whole entry, looked up): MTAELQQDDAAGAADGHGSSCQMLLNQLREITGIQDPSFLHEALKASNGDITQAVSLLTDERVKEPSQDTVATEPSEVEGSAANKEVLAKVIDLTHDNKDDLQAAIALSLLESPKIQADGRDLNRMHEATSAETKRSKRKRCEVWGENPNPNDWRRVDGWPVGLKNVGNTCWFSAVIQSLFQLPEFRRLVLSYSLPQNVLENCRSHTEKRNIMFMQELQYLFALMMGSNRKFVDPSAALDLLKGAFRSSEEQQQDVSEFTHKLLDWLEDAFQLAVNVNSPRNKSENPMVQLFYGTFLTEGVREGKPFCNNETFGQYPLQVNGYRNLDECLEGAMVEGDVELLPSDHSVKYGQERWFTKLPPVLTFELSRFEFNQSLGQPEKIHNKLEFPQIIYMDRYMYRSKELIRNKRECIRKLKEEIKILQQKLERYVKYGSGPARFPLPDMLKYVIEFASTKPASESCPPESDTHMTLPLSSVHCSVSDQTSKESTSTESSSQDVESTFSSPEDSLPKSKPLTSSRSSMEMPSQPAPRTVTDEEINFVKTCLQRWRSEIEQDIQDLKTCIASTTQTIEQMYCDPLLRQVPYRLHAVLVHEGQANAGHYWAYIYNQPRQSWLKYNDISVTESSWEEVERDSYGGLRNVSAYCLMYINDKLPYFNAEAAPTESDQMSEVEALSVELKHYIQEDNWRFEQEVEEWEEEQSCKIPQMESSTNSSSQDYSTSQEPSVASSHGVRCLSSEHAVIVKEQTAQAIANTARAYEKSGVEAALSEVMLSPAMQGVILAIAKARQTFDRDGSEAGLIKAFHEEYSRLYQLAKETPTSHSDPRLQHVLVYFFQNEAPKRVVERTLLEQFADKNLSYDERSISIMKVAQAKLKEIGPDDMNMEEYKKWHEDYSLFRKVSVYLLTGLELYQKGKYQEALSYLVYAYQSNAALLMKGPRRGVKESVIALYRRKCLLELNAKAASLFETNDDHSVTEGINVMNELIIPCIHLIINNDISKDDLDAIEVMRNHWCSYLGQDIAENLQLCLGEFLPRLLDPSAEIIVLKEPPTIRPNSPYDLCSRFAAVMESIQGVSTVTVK
USP30 block: human USP30 deubiquitinase inhibition; purified USP30, Ub-rhodamine cleavage fluorescence; hit rate 5.3% among 47,000; inhibition, % at 25 µM
USP17 inh: inhibitors of human USP17 deubiquitinase; A8MUK1; purified USP17, Ub-rhodamine cleavage fluorescence, 3 h; inhibition, % at 50 µM; hit rate 6.5% among 47,000; AID 1645855
* marks the source's active call; other numbers are inactive results; i = inactive; / = not tested or not shown. Only some compounds are listed: those with a hit (about 11% of all), similar ones and a draw of the others. Cut-off read from the data, not from the text of the source: active = inhibition above about 30%; inactive = the rest.

SMILES	USP28 block	USP30 block	USP17 inh
COCCNC(=O)c1nc(-c2cn(Cc3csc(C)n3)cn2)n2ccccc12	-33.8	-78.2	-54.5
COc1ccc(C(C)=O)cc1COC(=O)c1ccc2c(c1)S(=O)(=O)N=C1CCCCCN12	26.3	38.1*	45.3*
c1ccc2c(c1)CCc1c-2nc2ccccc2c1N1CCOCC1	2.2	-95.0	71.6*
Cn1c(C2CCN(Cc3ccc(CO)o3)C2)nc2ccccc21 (configuration not stated)	-145.9	i	-104.5
O=C(Cn1cnc2ccccc21)Nc1ccc(C(=O)O)cc1	-17.5	0.0	-7.4
Cc1ccc(C(=O)CCC(=O)OCC(=O)c2ccc3[nH]c(=O)[nH]c3c2)cc1	52.0*	34.4*	54.7*
O=C(Nc1ccc(N2CCOCC2)cc1)c1cc(=O)[nH]c2ccccc12	9.4	8.6	59.7*
COc1ccc(C(=O)c2c[nH]c3ccccc3c2=O)cc1	/	/	32.4*
CC(=O)N1CCn2c(c(C(=O)Nc3cccc(C)c3)c3cccnc32)C1	0.1	-6.2	-1.2
CN(C)c1nc2cc(C(=O)N3CCCC3)sc2n1-c1ccccc1	4.1	5.5	12.2
Cc1cc(C(=O)NC2(O)C(=O)c3ccccc3C2=O)n(C)n1	22.8	35.9*	94.1*
Cc1cccc(NC(=O)Cn2cc(-c3nc(C4CC4)no3)ccc2=O)c1	1.0	-11.1	5.6
CC1CCc2c(sc(NC(=O)/C=C/C(=O)O)c2C(N)=O)C1 (configuration not stated)	-4.8	-7.0	-6.3
O=C(Nc1cc(Cl)cc(Cl)c1)C1C2C=CC3(O2)C1C(=O)N(CCCN1CCN(Cc2ccccc2)CC1)C3C(=O)NC1CCCCC1 (configuration not stated)	0.4	-8.3	-7.2
Cc1ccc2c(CNCCc3ccccc3C)c(C(=O)O)n(Cc3ccccc3C)c2c1	-18.6	-81.7	-34.6
CCOC(=O)c1noc2nc(C)n(Cc3nc(-c4ccc(OC)cc4)oc3C)c(=O)c12	-1.3	-3.1	0.0
COc1ccc(CCN(C)c2ncnc3c2[nH]c2ccccc23)cc1OC	-6.9	-16.7	0.0
CCS(=O)(=O)N1C[C@H]2CC[C@@]3(N=C(C)N(CC4CC4)C3=O)[C@H]2C1	-7.4	-7.8	-11.1
O=C1c2ncccc2N(S(=O)(=O)c2cccc(F)c2)C[C@@H]2C[C@]12c1ccccc1	3.5	1.8	-0.1
Cc1[nH]c2ccccc2c1/C=C(\C#N)c1nnc(N2CCOCC2)n1-c1ccccc1	-16.1	-30.9	/
COc1ccc([N+](=O)[O-])cc1NC(=O)COC(=O)C1CCCN1S(=O)(=O)c1ccc(Cl)cc1 (configuration not stated)	3.9	34.6*	0.2
COc1ccc(-c2ccnc(-c3ccc(OCc4cccc(F)c4)cc3)n2)cc1	11.8	40.7*	56.2*
CC(C)c1ccc(S(=O)(=O)N2CCCC(c3nc(-c4cccnc4)no3)C2)cc1 (configuration not stated)	21.0	82.0*	51.7*
Cc1c(C)c2ccc(OCC(=O)NCc3ccccn3)c(C)c2oc1=O	15.5	46.0*	39.9*
COc1ccc(C2CN3C(=O)c4ccccc4C3c3[nH]c4ccccc4c32)cc1 (configuration not stated)	7.2	-46.2	4.9
SMILES	USP28 block	USP30 block	USP17 inh
Cn1c(=O)c(Cl)nc2c(OCc3ccccc3)nc(N)nc21	12.2	13.6	6.5
O=C(Nc1ccc2c(c1)OCCO2)c1cc(-c2ccccn2)nc2ccccc12	-11.0	-27.1	1.8
COCCN1C(=O)c2ccccc2C(C(=O)Nc2ccc(NC(C)=O)cc2)C12CCCCC2 (configuration not stated)	/	/	12.1
CS(=O)(=O)c1cnc(-c2ccncc2)nc1C1CCCN(C(=O)c2cccnc2)C1 (configuration not stated)	0.1	-6.1	0.4
O=C(NCc1ccccc1Cl)C1CCCN(c2nnc(N3CCCC3=O)s2)C1 (configuration not stated)	1.7	20.9	20.5
CCOC(=O)N1CCN(c2nc3c(c(Nc4ccccc4)n2)C(=O)CCC3)CC1	5.7	24.8	3.6
O=C(Cn1cc(-c2ccccc2)c2ncn(C3CC3)c(=O)c21)NCc1ccc2c(c1)OCO2	-10.3	-76.3	-8.4
Cc1ccc2nc(CCc3cccc(NC(=O)c4ccc(C#N)cc4)c3)[nH]c2c1	14.2	27.4	20.4
O=C(CC(c1ccco1)n1cccc1)Nc1cc(F)ccc1F (configuration not stated)	2.3	-6.2	-0.5
Cc1ccc(CNC(=O)Cn2c(N3CCOCC3)nc(C)cc2=O)cc1	/	/	8.0
COc1ccc(CC(=O)N2CCC(Nc3cccnc3)C2)cc1 (configuration not stated)	-19.0	-132.5	41.9*
Cn1nc(C(C)(C)C)cc1C(=O)Oc1ccc(Cl)cc1	-2.8	-4.2	-16.1
O=C(C1CCN(c2cnc(N3CCCC3)nc2)CC1)N1CCCCC1	0.9	-18.5	-4.8
COCCCN1C(=O)C(CC(=O)Nc2ccc3c(c2)OCCO3)n2c1nc1ccccc12 (configuration not stated)	1.4	8.4	17.6
Oc1cc(OCCN2CCCCC2)ccc1-c1[nH]ncc1-c1ccccc1	3.2	-4.8	14.7
CC(Sc1n[nH]c2nc3ccccc3n12)C(=O)Nc1ccc2c(c1)OCCO2 (configuration not stated)	26.3	-9.1	38.7*
COc1ccc(-c2cc(C(=O)OCC(=O)NCc3ccccc3OC)c3ccccc3n2)cc1	-4.0	-26.1	-5.3
O=C(Nc1nnc2n1CCCS2)c1ccc(Cl)cc1	15.8	2.5	-30.1
CC(C)c1ccc(NC(=O)c2cc(-c3cccnc3)n[nH]2)cc1	36.8*	46.3*	-0.9
COCCC(=O)N1CCc2ncnc(-c3cccc(F)c3)c2CC1	16.8	26.6	10.5
Cc1cc(C)n2nc(NCc3cccc(Cl)c3)nc2n1	32.4*	9.7	0.2
Cc1cc2cc(CNc3ncnc4c3nnn4C)ccc2[nH]1	-21.7	-103.9	49.1*
COc1ccc(-c2nc(-c3cccc(-c4ccnn4C)c3)no2)cc1	4.8	12.5	7.0
COc1ccc(-c2nc3nc(C)c(Cc4ccccc4)c(=O)n3[nH]2)cc1	19.2	51.2*	74.0*
O=C(COc1ccccc1)Nc1cc(-c2ccc(F)c(F)c2)no1	/	/	81.0*
SMILES	USP28 block	USP30 block	USP17 inh
NS(=O)(=O)c1cc(C(=O)OCC(=O)NC2CCCc3ccccc32)ccc1Cl (configuration not stated)	13.2	31.8*	55.2*
COc1ccccc1NS(=O)(=O)c1cccc(NC(=O)CCOc2ccccc2)c1	-73.6	16.3	10.3
CC(Oc1ccc(Cl)cc1)C(=O)OCC(=O)Nc1ccc2[nH]c(=O)[nH]c2c1 (configuration not stated)	6.3	-17.3	22.7
Cc1cc(N2CCN(c3ccc([N+](=O)[O-])cc3)CC2)nc2cc3c(cc12)CCC3	11.0	21.1	30.3*
Cc1nnc(NC(=O)c2cn(-c3ccc(Br)cc3)nn2)s1	0.2	34.1*	18.8
O=C(Cn1cc(C(=O)C2CC2)c2ccccc21)NCc1ccc2c(c1)OCO2	51.1*	6.4	82.5*
COc1ccc2c(C)c(CC(=O)N3CCN(c4ccccc4OC)CC3)c(=O)oc2c1	5.3	-0.2	-5.8
CCN(C(=O)C(=O)c1cn(CC(=O)N2CCOCC2)c2ccccc12)c1ccccc1	-4.0	-7.0	-1.6
O=C(COC(=O)c1ccccc1Nc1ccccc1)Nc1ccc2ccccc2c1	-6.5	-7.0	-0.4
CCCCNC(=O)C1CCN(c2ccc(N3CCCCC3)nn2)CC1	15.0	28.1	8.5
Cc1nnc(-c2coc(S(=O)(=O)N3CCN(c4ccccc4)CC3)c2)o1	-7.1	0.7	-1.1
COc1cccc(NC(=O)c2oc3ccccc3c2NC(=O)COc2cccc(OC)c2)c1	0.1	6.2	-3.7
